Screens deposited in PubChem BioAssay by Sanford-Burnham Center for Chemical Genomics.
CRFR2-BP antag: antagonists of CRF-BP/CRF-R2 complex, primary screen, cell-based, HEK293, calcium dye fluorescence, uHTS; CRF-induced calcium fluorescence; 350,000 compounds, 0.59% hits; AID 588475, 2011; inhibition, % at 11.8 µM;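 active = inhibition of the ligand-induced calcium signal above about 50% at the single tested concentration, limit read from the data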
CRFR2-BP ag: agonists of CRF-BP/CRF-R2 complex, primary screen, cell-based, HEK293, calcium dye fluorescence, uHTS; AID 588473, 2011; activation, % at 13.2 µM; calcium dye fluorescence (FLIPR); percent of saturating CRF peptide response; 350,000 compounds, 0.46% hits; CRF-binding protein / CRF receptor 2 complex (human);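 active = activation of at least 50%, plus an integration ratio under a set limit after plate pattern correction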
hiPSC survival: enhancers of single-cell hiPSC survival, primary screen, ATPlite luminescence | 100% = ROCK inhibitor wells, 0% = DMSO | 360,000 compounds, 0.044% hits | survival enhancement, % at 20 µM; in the data active = survival enhancement above about 18%;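 note: cells exposed to compounds for 16 hours before the ATP read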
SKN-1 block: suppressors of acrylamide-induced Pgst-4::GFP reporter in worms, primary screen, SKN-1 inhibitor project, whole organism, uHTS, GFP/RFP fluorescence ratio, strain VP596; C. elegans VP596 Pgst-4::GFP/RFP ratio, 24 h; inhibition, % at 21.8 µM; 360,000 compounds, 0.49% hits;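 active = interference check ratio from 0.5 to 1.5 plus GFP to RFP signal ratio inhibition reaching or exceeding a fixed threshold, cut at about 30% in these data, passing the limit was not always enough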
H9c2 TAG inh: inhibitors of triacylglycerol accumulation, primary screen, cell-based, uHTS, fluorescence, H9c2; 230,000 compounds, 0.66% hits; H9c2 cells, Nile Red lipid (TAG) fluorescence; cells loaded with 200 µM oleic acid; inhibition, % at 12.5 µM;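 active = pattern-corrected inhibition of lipid staining of at least 50% with the nuclear-stain viability signal not falling by more than 50%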
Cardio protect: cardioprotection against H2O2-induced cell death, primary screen, uHTS, H9c2 cells, ATPLite luminescence; H9c2 cardiomyocytes, H2O2 injury protection, 2 h; protection from H2O2 cell death, % at 20 µM; 360,000 compounds, 0.63% hits; AID 588492, 2011;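 active = compounds giving at least 50% protection of heart cells from peroxide-induced death in the single-dose screen, raw or plate-pattern-corrected value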
A number is an active result; n = inactive; x = not tested or not shown. Hits are enriched below; roughly 2.5% of the tested compounds scored in any of these assays.

SMILES	CRFR2-BP antag	CRFR2-BP ag	hiPSC survival	SKN-1 block	H9c2 TAG inh	Cardio protect
Cc1cc(S(=O)(=O)Nc2ccc(C(=O)NCC3(N(C)C)CCCCC3)cc2)ccc1F	n	n	n	n	n	n
CCCCC(=O)N(C)c1c(CC)nc2c(OCC=C(C)C)cccn12	x	x	n	n	n	n
Cn1cnnc1SCC(=O)NC1CC1	n	n	n	n	n	n
COc1cc(CNc2ccccc2SC)ccc1O	55	n	n	n	x	n
COc1ccccc1N(C(=O)c1snc(C(N)=O)c1N)C(C(=O)NCc1ccccc1)c1ccc(O)cc1 (stereo not drawn)	n	n	n	n	x	n
O=C(CCN1CCCC1=O)NC1CCCc2c1cnn2-c1ccc(F)cc1F (stereo not drawn)	n	n	n	n	x	n
COc1ccc([N+](=O)[O-])cc1NCc1ccccc1	98	n	n	n	x	n
COc1cc(/C=C2/CC/C(=C/c3ccc(O)c(OC)c3)C2=O)ccc1O	n	167	n	n	n	70
Cc1ccc(S(=O)(=O)N2[C@@H](c3ccc(Cl)cc3)C(C(=O)O)=CC[C@H]2c2ccc(C(C)C)cc2)cc1	n	n	n	n	n	n
COc1cc(C(=O)NCCCNc2nc3cc(C)cc(C)c3cc2C#N)cc(OC)c1OC	n	n	n	n	n	81
COc1cc(OC)c(-c2c3cc(O)c(=O)cc-3oc3cc(O)c(O)cc23)cc1OC	n	171.4	n	n	x	n
Cc1ncc(CO)c2cc(C(=O)Nc3ccccc3Cl)c(=Nc3cccc(C(N)=O)c3)oc12	n	n	n	n	x	61.3
CSc1ccc(C2Nc3ccccc3-c3cc(C)nn32)cc1 (stereo not drawn)	n	n	n	44	x	n
COc1ccc(-c2nc3scc(-c4ccc(OC)c(OC)c4)c3c(=O)o2)cc1	56.9	n	n	n	x	n
O=C(NCC(O)c1nc2ccccc2[nH]1)c1cc2ccccc2[nH]1 (stereo not drawn)	x	x	n	n	x	n
Cc1sc2nc(SCC(=O)N3CCOCC3)[nH]c(=O)c2c1C	n	n	n	n	n	61
Cc1ccc(-c2nc(Nc3cccc(O)c3)c3ccccc3n2)cc1	n	n	n	n	x	n
Cc1cc2nc(C3CCCCC3)c(Cc3cccc(F)c3)n2c(C)c1Br	x	x	n	n	x	n
CCN(CC)S(=O)(=O)c1ccc2c(c1)N(CC(=O)NCc1ccco1)C(=O)CO2	83	n	n	n	n	n
N#Cc1ccc(CN(Nc2ccccc2)c2ccccc2)cc1	55.7	n	n	n	n	n
O=C(Nc1ccc2c(c1)OCO2)c1cccc(F)c1	n	n	n	40	n	n
Clc1ccc(-c2cn3cc(Br)ccc3n2)cc1Cl	n	n	n	57	x	n
COc1ccc(/C=c2\s/c(=C/C(=O)c3ccc(C)cc3)[nH]c2=O)cc1OC	n	182	n	n	x	n
OC[C@H]1O[C@H](c2nc(-c3nc(-c4cccs4)no3)cs2)C[C@@H]1O	x	x	n	n	n	n
CC(C)C(=O)NC(=S)Nc1ccccc1N1CCN(C(=O)c2ccc(Cl)cc2)CC1	n	n	n	n	n	52
SMILES	CRFR2-BP antag	CRFR2-BP ag	hiPSC survival	SKN-1 block	H9c2 TAG inh	Cardio protect
CCNc1nc(NCC)nc(NS(=O)(=O)c2ccc(N)cc2)n1	n	n	n	n	n	n
CN(C)C(=O)c1ccc(-c2n[nH]c(=O)c3ccccc23)cc1	n	n	n	n	n	62
Cc1cc(C)c2sc(N(CCCN(C)C)C(=O)c3ccc(S(=O)(=O)N4CCc5ccccc5C4)cc3)nc2c1	x	x	n	n	54.4	n
Cc1ccc(-c2[nH]c3cc(C(N)=O)ccc3c(=O)c2O)cc1	n	n	n	n	n	63
CCC(=O)OCC(=O)N=c1sccn1Cc1ccccc1Cl	n	n	n	n	n	n
CCN1C(=O)/C(=C\N(C(C)=O)c2ccccc2)OC1=S	n	n	n	n	x	n
Cc1cc(CN2CCCC(C(=O)Nc3ccc(-c4nc5ccccc5[nH]4)cc3)C2)n[nH]1 (stereo not drawn)	n	n	n	n	n	n
Cc1ccc(OCC(=O)NC(=S)Nc2ccccn2)c(Br)c1	n	n	n	n	n	n
O=C(CCCc1ccccc1)Nc1ccc2c(c1)OCCO2	n	n	n	n	x	n
CN(C)CCNC(=O)c1ccc2nc([C@@H]3O[C@H](CO)[C@H](O)[C@H](O)[C@H]3O)[nH]c2c1	x	x	n	n	n	n
CC(=O)OCCn1c(C)[n+](CCOC(C)=O)c2cc(Cl)c(Cl)cc21	n	n	n	n	n	n
CC(C)c1cc(N2CCC(=O)NC2=O)cc(C(=O)O)c1O	52	n	n	n	x	n
COCCCNC(=O)C[C@H]1C[C@H](C(=O)N(C(C)C)C(C)C)[C@@]2(C)c3[nH]c4cc(-c5ccco5)ccc4c3CCN2C1=O	n	n	n	n	n	n
COc1cccc(CN(C)C(=O)c2cccc(S(=O)(=O)N3CCN(c4ccccc4)CC3)c2)c1OC	117	n	n	n	n	n
Cc1cc2nc(-c3ccc(C#N)cc3)c(Cc3cccc(F)c3)n2c(C)c1Br	x	x	n	n	x	n
CC[C@@H](C(=O)[C@@H](C)[C@@H](O)[C@H](C)[C@@H]1O[C@@H]([C@@H](CC)C(=O)O)CC[C@@H]1C)[C@H]1O[C@]2(C=C[C@@H](O)[C@]3(CC[C@@](C)([C@H]4CC[C@](O)(CC)[C@H](C)O4)O3)O2)[C@H](C)C[C@@H]1C	n	n	n	n	n	n
CN(C)c1ccc(C=C2C=Cc3ccccc32)cc1	n	n	n	n	n	n
Cn1c(SCC(=O)c2ccc3c(c2)OCCO3)nnc1C(F)(F)F	111	n	n	n	n	n
O=C(NCc1ccc(F)cc1)C(=O)NCC1OCCN1C(=O)c1ccc(Cl)cc1 (stereo not drawn)	60	n	n	n	n	n
COc1ccccc1NC(=O)c1ccccc1NS(=O)(=O)c1cccs1	n	n	n	n	n	n
COc1ccc(/C=C2/CCC(CN3CCOCC3)C2=O)cc1 (stereo not drawn)	57.3	n	n	n	73.5	n
Cc1cc(NC(=O)CCCSc2nc(-c3ccco3)cc(C(F)(F)F)n2)no1	n	n	n	n	n	n
CC(=O)Nc1ccc(C(=O)OCC(=O)NC(=O)NC(C)(C)C)cc1	n	n	n	45	n	n
COc1ccc(CN2C(=O)CSCC2(C)C(=O)Nc2c(C)cccc2C)cc1OC (stereo not drawn)	x	x	x	n	x	x
O=C(CCCCC(=O)NN=Cc1ccccc1O)NN=Cc1ccccc1O	n	n	n	n	n	60
